Source: PubChem BioAssay AID540336 (Broad Institute, 2011)
Screen size: about 330,000 compounds; about 520 (0.16%) were called active. The list comes from a sample in which actives are over-represented; it also holds similar structures and randomly drawn compounds. A number with no mark means an inactive call.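 Rule for the calls: active = inhibition of at least 50% in every replicate; inconclusive = best replicate reaches 50% inhibition but some replicates fall short; inactive = the rest.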

Target: Histone acetyltransferase RTT109 (Candida albicans (strain SC5314 / ATCC MYA-2876)) (UniProt Q5AAJ8)
Sequence (Q5AAJ8 whole entry, looked up): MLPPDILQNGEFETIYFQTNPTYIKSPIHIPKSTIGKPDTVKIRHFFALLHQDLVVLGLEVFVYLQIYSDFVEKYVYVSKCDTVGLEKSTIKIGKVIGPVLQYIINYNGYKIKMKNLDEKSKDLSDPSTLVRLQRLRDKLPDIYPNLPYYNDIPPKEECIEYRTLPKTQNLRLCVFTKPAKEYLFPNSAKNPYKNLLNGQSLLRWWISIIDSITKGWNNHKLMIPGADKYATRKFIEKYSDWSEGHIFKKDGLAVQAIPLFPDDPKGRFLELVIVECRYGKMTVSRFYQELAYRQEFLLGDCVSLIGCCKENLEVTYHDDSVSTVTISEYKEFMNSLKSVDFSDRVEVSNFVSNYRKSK
Test: inhibitors of C. albicans Rtt109/Vps75 HAT, primary screen, biochemical, ThioGlo CoA-SH fluorescence, plate reader (AID 540336)
Settings: purified Rtt109/Vps75, ThioGlo CoA-SH fluorescence, 4 h; at 34.9 µM; hits give high values

| Structure (SMILES) | inhibition |
| --- | --- |
| CCCCc1nnc(NC(=O)CSc2nc(C)cc(=O)[nH]2)s1 | -0.892% |
| Oc1c(Cl)cc(Cl)c(Cl)c1Cc1c(O)c(Cl)cc(Cl)c1Cl | 70.6% (active) |
| C=CCN1C=C(C(=O)c2ccccc2)C(=O)CC1 | 9.46% |
| COc1ccc(C(CNC(=O)c2cc(S(=O)(=O)Nc3cccc(C)c3)ccc2C)N2CCCC2)cc1 (stereo unspecified) | 22.1% |
| CC1C(C)N(C(=O)CCl)c2ccccc2N1C(=O)CCl (stereo unspecified) | -6.55% |
| COc1cc(C(=O)N2CCN(S(=O)(=O)c3ccc(C(C)C)cc3)CC2)ccc1OCC(=O)N1CCOCC1 | -4.48% |
| Cc1ccc(S(=O)(=O)c2cc3c(=O)n4cccc(C)c4nc3n(CCc3ccccc3)c2=N)cc1C | 0.852% |
| CCc1c(Nc2ccccc2C)nc(N)[nH]c1=O | -5.27% |
| COc1ccc(CC(=O)NC(C)c2ccc(Cl)c(Cl)c2)cc1S(=O)(=O)N1CCOCC1 (stereo unspecified) | -2.98% |
| COc1ccc(CNCCCn2cnc3c(OCc4ccccc4)ncnc32)cc1 | -0.493% |
| O=C(Nc1ccc2c(c1)OCCO2)C1CCCN(c2ncccn2)C1 (stereo unspecified) | -8.66% |
| COc1ccc2c(c1)c(=Cc1ccc(N(C)C)cc1)c1cc(-c3ccccc3)[n+](C)n12 | 14.8% |
| COc1cc2c(cc1OC)C1C(=O)c3cc(OS(C)(=O)=O)c(OC)cc3C1N(C)C2=O (stereo unspecified) | -1.27% |
| COC(=O)/C=C\C(=O)Nc1cccc([N+](=O)[O-])c1 | 68.2% (active) |
| O=C(CCCN1C(=O)/C(=C/c2cccs2)SC1=S)Nc1ccc(O)cc1 | 3.39% |
| COc1ccccc1NC(=O)C[n+]1ccccc1 | -9.21% |
| CCCCN(C(=O)c1cccc(N2C(=O)c3ccccc3C2=O)c1)c1c(N)n(CCCC)c(=O)[nH]c1=O | 6% |
| COc1cc2c(cc1OC)C(Nc1ccc(S(N)(=O)=O)cc1)=NC(C)(C)C2 | -0.292% |
| O=[N+]([O-])c1cc2ccccc2nc1-c1ccccc1 | 2.85% |
| Cc1c[n+]([O-])ccc1[N+](=O)[O-] | -8.76% |
| CC/C(=C(/c1ccccc1)c1ccc(OCC[N+](C)(C)C)cc1)c1ccccc1 | -16.1% |
| O=C(CCC(=O)N1CCN(S(=O)(=O)c2ccc(Cl)cc2)CC1)NCc1cccc(C(F)(F)F)c1 | -0.722% |
| Cc1c(CCO)sc[n+]1CC(=O)OC12CC3CC(CC(C3)C1)C2 | 2.54% |

| Structure (SMILES) | inhibition |
| --- | --- |
| NNc1cccc(C=Cc2ccccc2)cc1=O | 9.21% |
| NC(=O)C1CCN(C(=O)c2cc(S(=O)(=O)N3CCN(c4ccccc4)CC3)ccc2Cl)CC1 | -0.602% |
| Cc1c(CCOC(=O)c2cc([N+](=O)[O-])ccc2Cl)sc[n+]1CCCCS(=O)(=O)[O-] | 12.5% |
| Cc1ccc(SC(CC(=O)c2ccc(C(C)(C)C)cc2)C(=O)O)cc1 (stereo unspecified) | 142% (active) |
| CCCSc1nc2sc3c(c2c(=O)n1-c1ccc(OC)cc1)CCN(C)C3 | 0.409% |
| COc1ccc(CCNC(=O)COC(=O)c2cnc(Cl)c(Cl)c2)cc1 | 9.18% |
| Cc1cc2c(cc1C)NC1(C[C@H]3CCC(=O)N4CC[C@@H](C1)[C@@H]34)C(=NC(C)(C)CC(C)(C)C)N2 (stereo partly specified) | -1.37% |
| Oc1c(C(c2ccccn2)N2CCOCC2)ccc2cccnc12 (stereo unspecified) | 51.7% (active) |
| CN(C(=O)CN1C(=O)/C(=C/c2ccc(Cl)cc2)SC1=S)C1CCS(=O)(=O)C1 (stereo unspecified) | -24.5% |
| CC(C)c1ccc(C=NNc2ccc([N+](=O)[O-])cn2)cc1 | 4.1% |
| CCOc1cc(C=NNC(=O)CCCC(=O)NN=Cc2ccc(O)c(OCC)c2)ccc1O | 3.06% |
| Cc1ccc(C(=O)O)c(NC=O)c1OCc1ccccc1 | 2.64% |
| COc1cccc(/C=N/Nc2ccc(S(=O)(=O)Nc3ccccc3C(=O)O)cc2[N+](=O)[O-])c1O | 31.2% |
| CN(C)S(=O)(=O)Oc1ccccc1C(=O)Nc1ccccc1Cl | 58.3% (active) |
| CCN(CC(=O)Nc1c(F)cccc1F)C(=O)Cc1cccs1 | -5.91% |
| O=C(NCCCN1CCN(c2ccccc2F)CC1)C1CCC(=O)N1C1CCCCC1 (stereo unspecified) | 58.1% (active) |
| O=C(O)/C=C\C(=O)Nc1ccc(OCc2ccccc2)cc1 | 3.12% |
| COc1ccc(CCNC(=O)c2ccc(NC(=O)CC3SC(N4CCCCC4)=NC3=O)cc2)cc1OC (stereo unspecified) | 9.04% |
| O=C(Nc1ccc(S(=O)(=O)N2CCOCC2)cc1)C1CCN(S(=O)(=O)c2ccc(Cl)cc2)CC1 | 1.41% |
| O=C(CC(=O)c1cccnc1)c1ccccc1 | 5.8% |
| CC(C)(C)OC(=O)N1CCC(C(=O)Nc2cccc(C(=O)NCCc3ccccc3)c2)CC1 | 15.4% |
| O=C1CC(c2ccccc2)C(c2ccccc2)=NN1 (stereo unspecified) | 6.56% |
| CCCN(C(=O)COC(=O)CNS(=O)(=O)c1ccc(NC(C)=O)cc1)C1CCS(=O)(=O)C1 (stereo unspecified) | 2.12% |

| Structure (SMILES) | inhibition |
| --- | --- |
| COc1ccc(-n2nc3c(c2NC(=O)c2ccc(N4C(=O)CCC4=O)cc2)CSC3)cc1 | 57.3% (active) |
| O=C(O)C(=Cc1ccccc1[N+](=O)[O-])c1ccccc1 | -1.92% |
| O=C(Nc1ccccc1)Oc1cccc2cccnc12 | 1.03% |
| O=C(NCCCN1CCCCCC1)C1CC(=O)N(C2CCCC2)C1 (stereo unspecified) | 32.5% |
| CCOC(=O)Cc1csc(NC(=O)CSc2nc(C)cc(=O)[nH]2)n1 | 66.2% (active) |
| O=C(c1ccc2c(c1)C(=O)N(Cc1ccncc1)C2=O)N1CCN(S(=O)(=O)c2ccc(OC(F)(F)F)cc2)CC1 | 5.03% |
| CCCCC(=O)NC(c1ccc(OC)c(OC)c1)c1ccc2cccnc2c1O (stereo unspecified) | -3.23% |
| CC(C)(C)c1nnc2sc(SCC(O)=C(C#N)c3nc4ccccc4[nH]3)nn2c1=O | -1.69% |
| CCN(CC)CCCC(C)n1c2nc(=O)[nH]c(=O)c-2nc2cc(Cl)ccc21 (stereo unspecified) | 1.9% |
| O=C1CC(C(=O)O)NC(=S)N1 (stereo unspecified) | -12.1% |
| O=C(OCCOc1ccccc1F)c1cc(S(=O)(=O)N2CCOCC2)ccc1F | -4.81% |
| COC(=O)c1c(NC(=O)CSc2nncs2)sc2c1CCCCC2 | -2.31% |
| Cc1ccc(C(=O)CNc2ccc(F)cc2)cc1 | -2.53% |
| Cc1cc(C)nc(N2CCC(C(=O)Nc3ccc4c(c3)OCCO4)CC2)n1 | 54.4% (active) |
| O=[N+]([O-])c1ccc(COc2ccccc2CN2CCOCC2)cc1 | 9.55% |
| Cc1cccc(-n2c(=O)c3c(C)c(C)sc3n(CC(N)=O)c2=O)c1 | -1.94% |
| COc1ccc(/C=C/C(=O)OCC(=O)N2CCN(S(=O)(=O)c3ccc(C)cc3C)CC2)cc1OC | -12.4% |
| COc1ccc2c(c1)C(=O)CC(c1ccccc1)O2 (stereo unspecified) | -1.45% |
| Cc1ccc2c(O)c(Cc3ccccc3)c(=O)[nH]c2n1 | 3.15% |
| O=C(c1cccnc1)N(Cc1ccccc1)C(=O)c1cccnc1 | 7.15% |
| COc1cccc(-c2ccc(C#N)c(SCC(=O)NCCc3ccc(Cl)cc3)n2)c1 | 58.6% (active) |
| COC(=O)C1CC2=C(CC(C)(C)CC2=O)N(c2ccccc2)C1=O (stereo unspecified) | -0.664% |
| S=C(Nc1ccccc1)Nc1ccc2ccccc2c1 | 0.68% |

| Structure (SMILES) | inhibition |
| --- | --- |
| CC(=O)Oc1ccc(N(C(C)=O)S(=O)(=O)c2ccc3ccccc3c2)cc1Br | 2.06% |
| COc1ccc(/C=C2/CCCc3ccccc3C2=O)cc1 | -1.83% |
| Cc1ccccc1Nc1nc(-c2cccnc2)cs1 | -4.39% |
| CCC(C)C1(C2CCCC2)NC(=O)NC1=O (stereo unspecified) | -0.893% |
| Cc1cccc2sc(N(CCCN(C)C)C(=O)CCS(=O)(=O)c3ccccc3)nc12 | 30.9% |
| NC(=S)NN=C1CCCC(C(F)(F)F)C1 (stereo unspecified) | 6.12% |
| Cc1cccc(-n2c(SCC(N)=O)nc3c(c2=O)C2(CCCCC2)Cc2ccccc2-3)c1 | 53.5% (active) |
| O=C(Nc1ccc(-c2csc(Nc3cccc(C(F)(F)F)c3)n2)cc1)c1cccc(C(F)(F)F)c1 | -6.03% |
| CCOC(=O)C1CCCN(C(=O)C2CCN(S(=O)(=O)c3ccc(Cl)c(C(F)(F)F)c3)CC2)C1 (stereo unspecified) | 10.8% |
| CC(=NNC(=S)N1CCCCCC1)c1ccccn1 | 16.2% |
| CCOc1cc2ccccc2cc1C(=O)Nc1ccccn1 | -0.763% |
| O=C(O)c1ccc(S(=O)(=O)c2ccccc2)s1 | -2.02% |
| COc1ccc(S(=O)(=O)NC(C)C(=O)Nc2cccc([N+](=O)[O-])c2)cc1 (stereo unspecified) | -0.177% |
| O=C(O)c1ccc(NN=CC2=C(N3CCOCC3)/C(=C/c3ccccc3)CC2)cc1 | -15.5% |
| COC(=O)c1ccc(CNC(=O)Cn2cc(C)c(=O)[nH]c2=O)cc1 | -6.85% |
| CCOC(=O)c1ccccc1NC(=O)CSc1nc2c(sc(=S)n2CC)c(=O)[nH]1 | 12.6% |
| Cc1cccc(C2c3c(n(C)c(=O)n(C)c3=O)N=C3c4ccccc4C(=O)C32)c1 (stereo unspecified) | 29.8% |
| C/C(=N\NC(=O)Cc1ccc(Cl)cc1)c1ccccn1 | 1.88% |
| CC(=O)Nc1cccc(-c2csc(Nc3cccc(C)n3)n2)c1 | 65% (active) |
| COc1ccc(N(C(=O)c2cccnc2)S(=O)(=O)c2ccc(OC)c(OC)c2)cc1 | -7.79% |
| COc1ccc(Cl)cc1C=CC=NNC(=O)c1ccncc1 | -2.75% |
| CCOc1ccc(-n2c(SCC(=O)Nc3ccc(OC)cc3)nc3sc4c(c3c2=O)CCN(C)C4)cc1 | 11.2% |
